Inconclusive results are not listed. Active and inactive are the calls of the source. The call rests on the fitted dose curve; in most records, active means well fitted curve in the direction sought with a large enough effect; inconclusive means small, poorly fitted or top-dose-only effect, or another doubt; inactive means no such curve, though single readings can be large; an effect the other way counts as inactive or inconclusive.
Experiments:
[1] = P-glycoprotein substrates identified in KB-3-1 adenocarcinoma cell line, qHTS therapeutic library screen (AID 1346986);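 further: potency is for cytotoxicity meaning loss of cell viability; nearly all actives have a fitted effect of over 60% in size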
How it was run: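 KB-3-1 parental and colchicine-selected P-gp-overexpressing KB-8-5-11 cells (colchicine omitted during assay), 500 cells/well, dosed in dose-response for 72 h at 37 °C; CellTiter-Glo luminescence. Cytotoxic: curve class -1.1 to -2.4, max response >50%, AC50 < 10 uM.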

[2] = P-glycoprotein substrates identified in KB-8-5-11 adenocarcinoma cell line, qHTS therapeutic library screen (AID 1346987); further: nearly all actives have a fitted effect of over 65% in size
How it was run: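 KB-8-5-11, a colchicine-selected P-gp-overexpressing KB-3-1 subline, was grown without colchicine for the assay. Cells were seeded at 500 cells/well, dosed in concentration-response and incubated 72 h at 37 degree C, 5% CO2. Viability was read by CellTiter-Glo luminescence.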

[3] = Primary qHTS for inhibitors of nuclear receptor binding SET domain protein 2 (NSD2) in an isogenic RCH-ACV NSD2 p.E1099K mutant (9B) (AID 1645876); further: nearly all actives have a fitted effect of over 70% in size
[4] = Primary qHTS for inhibitors of nuclear receptor binding SET domain protein 2 (NSD2) in an RCH-ACV wild type WT cells (2C) (AID 1645877); further: nearly all actives have a fitted effect of over 70% in size

Measured: Potency
Potency means the concentration at half of the fitted maximal effect.

CC(C)(O)/C=C/C(=O)[C@](C)(O)[C@H]1[C@H](O)C[C@@]2(C)[C@@H]3CC=C4[C@@H](C=C(O)C(=O)C4(C)C)[C@]3(C)C(=O)C[C@]12C
active: [1] 94.4 nM | [2] 237 nM | [3] 42.2 nM | [4] 37.6 nM
